Reference: PubChem BioAssay (Tox21)
Inconclusive results are not listed. Active and inactive are the calls of the source. The call rests on the fitted dose curve.

Test: qHTS assay for small molecule disruptors of the mitochondrial membrane potential - cell viability (AID 720634);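 further: human HepG2 liver cancer cells; nearly all actives have a fitted effect of over 20% in size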
Details: HepG2 viability, ATP luminescence (CellTiter-Glo), 1 h; series mostly up to 83.2 µM
Excerpt: U.S. Tox21 Program National Center for Advancing Translational Sciences [NCATS] NIH Chemical Genomics Center [NCGC] U.S. Environmental Protection Agency [EPA] National Institutes of Environmental Health Sciences [NIEHS] National Toxicology Program [NTP] U.S. Food and Drug Administration [FDA] Tox21 Assay Overview: Mitochondrial membrane potential (MMP), one of the parameters for mitochondrial function, is generated by mitochondrial electron transport chain that creates an electrochemical gradient by a series of redox reactions. This gradient drives the synthesis of ATP, a crucial molecule for various cellular processes. Measuring MMP in living cells is commonly used to assess the effect of chemicals on mitochondrial function; decreases in MMP can be detected using lipophilic cationic fluorescent dyes. […] The dye accumulates in the mitochondria of healthy cells as aggregates, with red fluorescence. The mitochondrial potential decreases and the dye could not accumulate in the mitochondria and remains in the cytoplasm in monomers, with green fluorescence. In addition to the mitochondrial potential assay, these cells were also used to test the cytotoxicity by determining the cell viability in the culture based on the quantitation of ATP present. The cytotoxicity was measured in the same assay well of MMP assay.
Tox21 Assay Protocol Summary: 2,000 HepG2 cells in 5 uL/well were dispensed into black, clear-bottom 1536-well plates using a Multidrop Combi (Thermo Scientific) dispenser. The assay plates were incubated for an overnight at 37 C to allow cells to attach to the wells, followed by the transfer of 23 nL compound or DMSO vehicle by a pin tool (Kalypsys). The plates were incubated for 1 hr at 37 C and 5% CO2, followed by the addition of 5 uL of 2X m-MPI dye into each well using Flying Reagent Dispenser (Aurora Discovery) and then CellTiter-Glo reagent was added at 4 uL/well and incubated 30 min at room temperature. Then luminescence intensity was quantified on a ViewLux CCD-based plate reader.

Structure (SMILES) | outcome
CCCCCCCCCCCCCCCCI | inactive
C=CCOCC(CO)(COCC=C)COCC=C | inactive
O=c1[nH]c(=O)c2[nH]c(=O)[nH]c2[nH]1 | inactive
CNC(=O)C(c1ccccc1)c1ccccc1 | inactive
CN(C1CCCCC1)S(=O)(=O)c1ccccc1N | inactive
C[Si]1(C)N[Si](C)(C)N[Si](C)(C)N1 | inactive
Cn1c(=O)c2c(ncn2CC2OCCO2)n(C)c1=O | inactive
BrC/C=C/CBr | inactive
CCN(Cc1cccc(S(=O)(=O)O)c1)c1ccccc1 | inactive
OCCCCCCCl | inactive
O=C1NC2NC(=O)NC2N1 (stereo not given) | inactive
CCCCCCCCCCC | inactive
C=C[C@@H](C)CCC=C(C)C | inactive
C=COCCOCCOC=C | inactive
O=C1OC(=O)c2cc(Oc3ccc4c(c3)C(=O)OC4=O)ccc21 | inactive
C=CCOc1c(Br)cc(Br)cc1Br | inactive
C1=CCC(c2ccccc2)CC1 (stereo not given) | inactive
Cc1ccc2c(c1)c1c3n2CCNC3CCC1 (stereo not given) | inactive
FC(F)(F)c1ccc(Cl)cc1Cl | inactive
CCS(=O)(=O)CCn1c([N+](=O)[O-])cnc1C | inactive

Structure (SMILES) | outcome
Cc1ccc(S(=O)(=O)NC(=O)NC2CCCCCCC2)cc1 | inactive
C=C(C)C(=O)OCCCCCCOC(=O)C(=C)C | inactive
CCC(=O)OCCC(C)CCC=C(C)C (stereo not given) | inactive
CC(CC(=O)O)CC(C)(C)C (stereo not given) | inactive
CC(=O)OC(C(=O)c1ccccc1)c1ccccc1 (stereo not given) | inactive
O=C(Nc1cccc(C2=NCCN2)c1)Nc1cccc(C2=NCCN2)c1 | inactive
COc1cc(C=O)ccc1OC(=O)C(C)C | inactive
Cc1ccccc1N1CCN(CCc2nnc3n2CCCC3)CC1 | inactive
SCCSCCS | inactive
CCCO | inactive
CC(C)=CC(C)(C)C | inactive
CCCOCCOCCOCCO | inactive
C=CCOc1cc(Cl)ccc1C(=O)NCCN(CC)CC | inactive
COc1cccc2sc(N)nc12 | inactive
CCOC(=O)OCC/C(SC(=O)OCC)=C(\C)N(C=O)Cc1cnc(C)nc1N | inactive
O=C(O)/C=C/c1ccccc1 | inactive
CCCCCCCCCCCCC | inactive
CN=C(NC#N)NCCSCc1csc(N=C(N)N)n1 | inactive
C/C=C(\C)C(=O)OCC/C=C\CC | inactive
CCC(CO)CO | inactive
